Test results: PubChem BioAssay AID1159580 (chemical genetic matrix, 2015)
In all, about 5,500 compounds went through this assay and about 2,000 (36%) were called active. Not shown: some 18% with an inconclusive outcome. No stated cut-off is given here; in the data, active means normalized growth mostly below about 0.91 (no sharp cut-off); inconclusive means no clear call, values can overlap the other calls; inactive means mostly above about 0.92. Some of the results follow.

Assay: chemical genetic growth profiling, strain panel (AID 1159580);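 further: tested at 20 µM; growth read once vehicle control cultures reached saturation at 30 °C; 1 = growth at the plate median or of vehicle wells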
Conditions: S. cerevisiae deletion strains, growth OD

Measured: normalized growth

CCC(=O)O[C@H](CC(=O)O)C[N+](C)(C)C
inactive: locus YHR030C, strain SLT2, stronger effect = lower value 1.02 | locus YHR079C, strain IRE1, stronger effect = lower value 1.05 | locus YJL095W, strain BCK1, stronger effect = lower value 1.05 | locus YJR066W, strain TOR1, stronger effect = lower value 0.967 | locus YLR113W, strain HOG1, stronger effect = lower value 1.02 | locus YNL183C, strain NPR1, stronger effect = lower value 0.988 | locus YOR231W, strain MKK1, stronger effect = lower value 1.04 | locus YPL256C, strain CLN2, stronger effect = lower value 1.04
